Only a selection was taken, and hits are over-represented in it overall.
Tb PYK inh – blocks Trypanosoma brucei pyruvate kinase; Q57TT1; TbPYK enzyme, Kinase-Glo Plus ATP luminescence, 45 min; Potency, µM (top dose mostly 76.8 µM), inactives show at the top dose activity, negative = inhibition, actives largely listed as inhibitors; 410,000 compounds, 0.12% hits; AID 624173; also: potency is read from the fitted curve at half-maximal effect; % is scaled to controls: 0 for no effect and ±100 for the full control effect; nearly all actives have a fitted effect of over 50% in size
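ADP (130 uM final) triggers the TbPYK reaction after compound addition; incubation is 45 min at room temperature. Kinase-Glo Plus is then added and luminescence imaged. Normalized data are fitted to concentration-effect curves.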
FBPA Giardia inh – inhibitors of Giardia lamblia fructose-1,6-bisphosphate aldolase; A8B2U2; purified Giardia FBPA; Potency, µM (top dose mostly 59.6 µM), without a hit: top-dose activity, negative = inhibition, usual class: inhibitors; 290,000 compounds, 0.71% hits; AID 2451; also: potency is read from the fitted curve at half-maximal effect; % is scaled to controls: 0 for no effect and ±100 for the full control effect; nearly all actives have a fitted effect of over 55% in size
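40 nM FBPA preincubated 10 min at RT with compound (up to 57.5 uM final), then substrate plus GAPDH/TPI/NAD/arsenate coupling and diaphorase/resazurin added. Fluorescence read after 20 min at RT, 525/598 nm.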
LmPK inh – inhibitors of Leishmania mexicana pyruvate kinase; purified LmPK, Kinase-Glo ATP luminescence, 1 h; Potency, µM (series often up to 57.5 µM), for inactives: top-dose activity change, negative = inhibition, actives largely listed as inhibitors; AID 1721; 290,000 compounds, 0.37% hits; also: potency is read from the fitted curve at half-maximal effect; % is scaled to controls: 0 for no effect and ±100 for the full control effect
Target sequence (Q27686 whole entry, looked up): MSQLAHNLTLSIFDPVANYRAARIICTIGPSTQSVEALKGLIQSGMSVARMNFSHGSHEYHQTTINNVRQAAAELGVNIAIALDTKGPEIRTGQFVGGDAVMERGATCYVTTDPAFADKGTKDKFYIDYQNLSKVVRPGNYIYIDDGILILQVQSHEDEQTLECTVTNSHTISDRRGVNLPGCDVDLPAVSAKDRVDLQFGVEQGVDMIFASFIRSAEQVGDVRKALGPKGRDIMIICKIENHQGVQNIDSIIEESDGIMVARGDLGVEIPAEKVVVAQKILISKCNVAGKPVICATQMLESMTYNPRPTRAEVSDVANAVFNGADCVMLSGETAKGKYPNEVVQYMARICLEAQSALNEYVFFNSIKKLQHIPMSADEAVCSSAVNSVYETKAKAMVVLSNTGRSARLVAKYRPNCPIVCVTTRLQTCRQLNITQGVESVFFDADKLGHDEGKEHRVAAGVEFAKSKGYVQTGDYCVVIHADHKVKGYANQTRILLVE
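qHTS format; LmPK 0.1 nM; substrates PEP 0.5 mM and ADP 0.1 mM. One-hour room-temperature incubation, then coupled luciferase luminescence; 0.5 nM enzyme wells mark activation.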
Shiga toxin inh – blocks Shiga toxin action in Vero cells | Vero cells, Shiga toxin protein synthesis inhibition reporter | inhibition, % at 38.7 µM | 290,000 compounds, 9.2% hits | AID 2315; in the data active = inhibition mostly above about 28%, no sharp cut-off; inactive = mostly below about 43%; also: 0% is about no effect
Sm TGR inh – S. mansoni TGR enzyme inhibition | Q962Y6 | 360,000 compounds, 3% hits | purified TGR, DTNB reduction, TNB absorbance 405 nm | AID 485364 | Potency, µM (series often up to 114 µM), for the others: at the highest dose activity change, negative = inhibition, usual class: inhibitors; also: potency is read from the fitted curve at half-maximal effect; % is scaled to controls: 0 for no effect and ±100 for the full control effect; nearly all actives have a fitted effect of over 60% in size
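Kinetic colorimetric format: TGR-catalysed, NADPH-driven DTNB reduction monitored via TNB absorbance. Enzyme dispensed at 20 nM; compound exposure 15 min at room temperature before reaction start.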
Cycloheximide cs – affects cycloheximide protein synthesis inhibition readout, counter-screen; AID 2314; 300,000 compounds, 12% hits; max response, %; cell reporter, cycloheximide protein synthesis inhibition counterscreen; in the data active = max response mostly above about 13%, no sharp cut-off; inactive = mostly below about 14%; also: read at 38.3 µM for the half of the compounds with a filed dose; 0% is about no effect
An asterisk follows results filed as active; i = inactive; ? = inconclusive; . = no result given; ! = not active in a repeat; [ ] = another dose, or the depositor's remark. Unless noted, calls follow the shape of the dose curve; as a rule, active = well fitted curve in the direction sought with a large enough effect; inconclusive = small, poorly fitted or top-dose-only effect, or another doubt; inactive = no such curve, though single readings can be large; an effect the other way counts as inactive or inconclusive.

SMILES	Tb PYK inh	FBPA Giardia inh	LmPK inh	Shiga toxin inh	Sm TGR inh	Cycloheximide cs
N#C/C(=C\c1ccc(OCc2ccc(Cl)cc2)cc1)C(=O)Nc1cccc(C(=O)O)c1	5%	1%	3%	34*	-11%	18*
Cc1ccccc1NC(=O)Nc1ccc2c(c1)OCO2	4%	1%	-21%	77*	-22%	44*
O=C(NCc1ccco1)Nc1ccc([N+](=O)[O-])cc1	5%	3%	-2%	24	-8%	26*!
COc1ccc(C(CNC(=O)c2ccc(Br)o2)N2CCN(C)CC2)cc1 (configuration not stated)	5%	.	.	.	1%	.
CCOC(=O)c1cnc(-c2ccccc2)nc1C(F)(F)F	3%	4%	-1%	74*	0%	52*
CSCc1ccc(C(=O)NC(C)c2ccc(-n3ccnc3)cc2)cc1 (configuration not stated)	-5%	.	-8%	16	2%	18*
COC(=O)CCN1CCC2CC1c1cc(N3CCCCC3)ccc12 (configuration not stated)	-6%	.	.	.	.	.
O=C(CN1CCSc2ccccc21)N1CCN(c2cccc(Cl)c2)CC1	5%	.	.	.	-8%	.
Cc1ccc(C(C2=C(O)CC(C)(C)CC2=O)C2C(=O)CC(C)(C)CC2=O)s1 (configuration not stated)	?	0%	5%	-2	?	-2
Fc1cccc(Cl)c1Cn1nnc(-c2ccc(N3CCOCC3)cc2)n1	4%	4%	4%	-4	-7%	1
COc1ccc(C(C)=O)cc1COc1ccc(-n2cnnn2)cc1	4%	-4%	2%	30	20µM*	-3
c1ccc2c(c1)[nH]c1c3ccccc3sc21	-2%	-4%	4%	72*	0%	41*
CCOC(=O)c1cc2ccc(OC)cc2oc1=O	1%	0%	-29%	66*	-1%	18*
O=C(Nc1ccc(Nc2ccccc2)cc1)Nc1ccccc1Cl	-10%	-8%	-15%	97*	-26%	41*
Cc1ccc(OC(=O)CSc2nnc(-c3ccc4c(c3)OCO4)o2)c(C)c1	1%	.	.	.	-2%	.
O=C(NCc1cccnc1)c1cc(C2CCCCN2C(=O)CCCc2ccccc2)on1 (configuration not stated)	5%	.	.	.	.	.
Nc1ccc(C(=O)CC(=O)Nc2ccc(Cl)cc2)cc1	3%	3%	4%	39	15%	18*
COc1ccc(-c2nnc(SCC(=O)Nc3cc(C)on3)o2)cc1	0%	-1%	-1%	44*	3%	33*
O=C(NCCc1csc(-c2ccccc2)n1)c1c(F)cccc1F	-3%	-14%	-2%[11.5 µM]	35	20%	0
O=C(Cn1c(=O)oc2ccccc21)Nc1ccc2c(c1)OCCO2	-1%	-6%	-2%	13	-1%	18*
COc1ccc2c3c(c(=O)oc2c1)C1O[C@](c2ccsc2)(Cc2cc(C#N)ccc21)O3	.	-4%[12.9 µM]	0%[11.5 µM]	i	6.3µM*	-3
Cc1ccc(Nc2cnn(C34CC5CC(CC(CC(=O)O)(C5)C3)C4)c(=O)c2Cl)cc1C	0%	4%	5%	-13	-1%	-2
Cc1cc(OCCCC(=O)N2CCCCC2)cc(C)c1Cl	-3%	3%	2%	32*	3%	13*
COc1cccc(C(=O)C2CCCN(C(=O)CCC3=NNC(=O)CC3)C2)c1 (configuration not stated)	-16%	23%	-2%	46*	0%	16*
CCCCCCCCCCCCC/C=C/[C@@H](O)[C@H](COP(=O)([O-])OCC[N+](C)(C)C)NC(=O)CCCCCCCCCCCCCCCCC	.	5%	.	.	.	.
SMILES	Tb PYK inh	FBPA Giardia inh	LmPK inh	Shiga toxin inh	Sm TGR inh	Cycloheximide cs
Cc1cc(-c2ccc3c(c2)COc2c4ccccc4nn2-3)on1	-14%	.	.	.	.	.
CN(C)c1ccc2c(c1)C(=NO)c1ccccc1-2	-8%	.	.	.	.	.
Cc1nc(COC(=O)c2c(C)nn(-c3ccccc3)c2C)cs1	-3%	4%	-2%	100*	-2%	35*
COc1cccc2cc(-c3nc(-c4cccs4)cs3)c(=O)oc12	5%	4%	7%	127*	1%	37*
CC1Oc2cc3c(-c4c(O)cc(O)c5c(O)c6c(cc45)OC(C)C(C)C6=O)c(O)cc(O)c3c(O)c2C(=O)C1C (configuration not stated)	-4%	?	-6%	-3	32µM*	7
CCOc1cc(CN2CCSCC2)ccc1O	-11%	-11%	3%	-9	40µM*	-3

From PubChem BioAssay
